Laboratory results as given in the supplement of paper PMC11732987, “Enantioselective OTUD7B fragment discovery through chemoproteomics screening and high-throughput optimisation” (Communications Chemistry, 2025).
Unmarked numbers belong to inactive results.

Experiments:
Experiment in all cases: log2 ratio of Biotin-Ahx-Ub-VS probe labelling (fragment/DMSO); higher = less target engagement (more negative = stronger competition), active = hit call of the paper (q ≤ 0.05, log2 ratio ≤ -1)
Settings in all cases: compound concentration: 200 uM; treatment time: 3 h
ALG13 = target: T1, ALG13 (UniProt Q9NP73)
T1 sequence (whole entry): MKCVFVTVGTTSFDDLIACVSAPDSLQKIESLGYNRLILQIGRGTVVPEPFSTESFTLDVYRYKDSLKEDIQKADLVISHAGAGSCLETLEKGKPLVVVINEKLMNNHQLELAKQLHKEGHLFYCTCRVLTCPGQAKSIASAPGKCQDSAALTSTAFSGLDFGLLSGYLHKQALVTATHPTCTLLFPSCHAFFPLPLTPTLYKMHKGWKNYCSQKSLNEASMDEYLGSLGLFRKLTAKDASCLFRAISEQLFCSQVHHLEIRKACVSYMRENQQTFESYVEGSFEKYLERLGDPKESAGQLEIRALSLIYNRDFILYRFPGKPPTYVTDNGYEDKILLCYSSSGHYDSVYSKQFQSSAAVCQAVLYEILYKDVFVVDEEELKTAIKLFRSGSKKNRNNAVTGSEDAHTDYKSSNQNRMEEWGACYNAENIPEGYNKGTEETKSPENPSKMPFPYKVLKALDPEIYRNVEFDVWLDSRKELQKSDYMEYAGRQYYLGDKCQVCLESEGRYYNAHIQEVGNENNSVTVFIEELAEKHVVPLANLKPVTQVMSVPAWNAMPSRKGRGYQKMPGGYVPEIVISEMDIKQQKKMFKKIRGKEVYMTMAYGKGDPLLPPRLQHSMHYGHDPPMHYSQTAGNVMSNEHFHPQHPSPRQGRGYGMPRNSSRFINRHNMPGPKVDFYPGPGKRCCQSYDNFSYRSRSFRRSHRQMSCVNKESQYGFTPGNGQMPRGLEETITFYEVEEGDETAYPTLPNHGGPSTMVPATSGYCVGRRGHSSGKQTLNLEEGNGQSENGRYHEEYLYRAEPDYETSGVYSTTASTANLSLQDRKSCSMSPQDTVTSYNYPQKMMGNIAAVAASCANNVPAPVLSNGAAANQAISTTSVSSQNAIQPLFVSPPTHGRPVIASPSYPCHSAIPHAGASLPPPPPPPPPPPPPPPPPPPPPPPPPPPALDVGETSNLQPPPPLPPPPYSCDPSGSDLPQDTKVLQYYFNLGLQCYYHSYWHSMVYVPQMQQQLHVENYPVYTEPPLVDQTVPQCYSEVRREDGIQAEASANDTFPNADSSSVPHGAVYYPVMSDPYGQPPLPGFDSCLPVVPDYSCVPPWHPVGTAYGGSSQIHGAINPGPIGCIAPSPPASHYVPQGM
Summary of the method: (§1)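 Labelling with Biotin-Ahx-Ub-VS (0.5 µM final, 1 h) followed a 3 h triplicate treatment of HEK293T lysate (495 µg per sample, Tris/CHAPS/IGEPAL buffer with protease inhibitors) with fragment at 200 µM or vehicle. Labelled DUBs were NeutrAvidin-enriched, digested with LysC and trypsin, and run by diaPASEF LC-MS/MS. The values, average log2 fragment/vehicle ratios by unpaired t-test, come from global-median-normalised Spectronaut label-free quantities. Proteins with ≥2 unique peptides were used.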

ATXN3 = ATXN3 (UniProt P54252)
Summary of the method: as §1

BAP1 = target: T2, BAP1 (UniProt Q92560)
T2 sequence (whole entry): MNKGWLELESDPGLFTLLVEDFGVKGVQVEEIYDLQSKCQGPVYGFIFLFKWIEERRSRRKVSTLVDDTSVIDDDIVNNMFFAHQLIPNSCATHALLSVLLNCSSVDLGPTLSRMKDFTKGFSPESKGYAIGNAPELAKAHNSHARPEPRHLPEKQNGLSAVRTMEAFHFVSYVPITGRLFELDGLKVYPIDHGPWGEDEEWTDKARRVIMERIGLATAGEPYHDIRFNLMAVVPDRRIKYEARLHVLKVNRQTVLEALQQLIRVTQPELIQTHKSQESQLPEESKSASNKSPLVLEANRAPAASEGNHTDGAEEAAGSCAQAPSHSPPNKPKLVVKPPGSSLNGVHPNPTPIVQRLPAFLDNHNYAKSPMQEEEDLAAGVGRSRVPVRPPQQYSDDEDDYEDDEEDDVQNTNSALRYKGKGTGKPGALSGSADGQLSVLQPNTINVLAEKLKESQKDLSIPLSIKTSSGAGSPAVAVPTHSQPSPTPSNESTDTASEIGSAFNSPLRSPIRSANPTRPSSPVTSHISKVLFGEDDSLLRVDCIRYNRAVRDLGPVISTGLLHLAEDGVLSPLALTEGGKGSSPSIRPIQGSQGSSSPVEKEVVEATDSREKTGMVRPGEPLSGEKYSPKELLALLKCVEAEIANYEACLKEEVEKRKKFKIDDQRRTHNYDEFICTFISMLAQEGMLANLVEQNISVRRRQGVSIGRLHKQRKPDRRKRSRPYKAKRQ
Summary of the method: as §1

EIF3F = EIF3F (UniProt O00303)
Summary of the method: as §1

EIF3H = EIF3H (UniProt O15372)
Summary of the method: as §1

FAM105A = target: T3, FAM105A (UniProt Q9NUU6)
T3 sequence (whole entry): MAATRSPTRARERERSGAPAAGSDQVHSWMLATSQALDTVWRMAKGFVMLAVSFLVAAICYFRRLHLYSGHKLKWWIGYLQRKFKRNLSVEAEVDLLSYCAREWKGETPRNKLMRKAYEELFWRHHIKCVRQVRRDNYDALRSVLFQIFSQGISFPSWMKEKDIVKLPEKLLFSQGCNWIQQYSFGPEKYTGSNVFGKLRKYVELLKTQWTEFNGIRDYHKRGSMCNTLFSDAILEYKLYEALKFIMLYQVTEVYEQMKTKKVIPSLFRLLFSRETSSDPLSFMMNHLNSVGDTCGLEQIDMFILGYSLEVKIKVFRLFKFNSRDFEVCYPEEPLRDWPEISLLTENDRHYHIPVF
Summary of the method: as §1

OTUB1 = OTUB1 (UniProt Q96FW1)
Summary of the method: as §1

OTUD4 = target: T4, OTUD4 (UniProt Q01804)
T4 sequence (whole entry): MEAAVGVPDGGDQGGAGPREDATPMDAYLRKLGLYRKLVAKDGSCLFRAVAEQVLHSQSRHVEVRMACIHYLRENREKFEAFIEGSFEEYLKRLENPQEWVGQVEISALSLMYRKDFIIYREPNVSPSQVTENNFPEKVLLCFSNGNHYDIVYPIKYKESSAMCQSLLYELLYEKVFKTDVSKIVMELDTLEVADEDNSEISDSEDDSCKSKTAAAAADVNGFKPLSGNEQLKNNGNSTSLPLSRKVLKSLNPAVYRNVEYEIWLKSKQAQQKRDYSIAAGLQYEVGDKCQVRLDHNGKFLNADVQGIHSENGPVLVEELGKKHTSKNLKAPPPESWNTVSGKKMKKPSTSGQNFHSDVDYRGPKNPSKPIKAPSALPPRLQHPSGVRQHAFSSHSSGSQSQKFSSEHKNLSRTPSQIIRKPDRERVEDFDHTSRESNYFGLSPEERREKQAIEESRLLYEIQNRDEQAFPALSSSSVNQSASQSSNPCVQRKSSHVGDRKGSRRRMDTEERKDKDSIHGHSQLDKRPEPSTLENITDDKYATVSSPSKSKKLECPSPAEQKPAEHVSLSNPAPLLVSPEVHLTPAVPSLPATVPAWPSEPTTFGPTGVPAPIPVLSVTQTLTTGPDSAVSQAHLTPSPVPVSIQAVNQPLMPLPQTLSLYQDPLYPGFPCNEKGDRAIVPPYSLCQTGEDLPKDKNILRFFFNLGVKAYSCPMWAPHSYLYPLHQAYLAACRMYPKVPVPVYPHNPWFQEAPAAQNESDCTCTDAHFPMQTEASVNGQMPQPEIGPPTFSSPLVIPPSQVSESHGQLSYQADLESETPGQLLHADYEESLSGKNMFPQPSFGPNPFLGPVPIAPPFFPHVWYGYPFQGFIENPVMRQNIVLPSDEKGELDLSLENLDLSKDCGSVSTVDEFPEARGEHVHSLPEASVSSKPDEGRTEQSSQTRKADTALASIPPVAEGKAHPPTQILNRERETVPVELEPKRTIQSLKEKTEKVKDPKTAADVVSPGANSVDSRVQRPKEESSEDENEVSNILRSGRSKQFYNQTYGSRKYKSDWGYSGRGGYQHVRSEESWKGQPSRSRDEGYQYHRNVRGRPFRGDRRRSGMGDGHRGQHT
Summary of the method: as §1

OTUD5 = target: T5, OTUD5 (UniProt Q96G74)
T5 sequence (whole entry): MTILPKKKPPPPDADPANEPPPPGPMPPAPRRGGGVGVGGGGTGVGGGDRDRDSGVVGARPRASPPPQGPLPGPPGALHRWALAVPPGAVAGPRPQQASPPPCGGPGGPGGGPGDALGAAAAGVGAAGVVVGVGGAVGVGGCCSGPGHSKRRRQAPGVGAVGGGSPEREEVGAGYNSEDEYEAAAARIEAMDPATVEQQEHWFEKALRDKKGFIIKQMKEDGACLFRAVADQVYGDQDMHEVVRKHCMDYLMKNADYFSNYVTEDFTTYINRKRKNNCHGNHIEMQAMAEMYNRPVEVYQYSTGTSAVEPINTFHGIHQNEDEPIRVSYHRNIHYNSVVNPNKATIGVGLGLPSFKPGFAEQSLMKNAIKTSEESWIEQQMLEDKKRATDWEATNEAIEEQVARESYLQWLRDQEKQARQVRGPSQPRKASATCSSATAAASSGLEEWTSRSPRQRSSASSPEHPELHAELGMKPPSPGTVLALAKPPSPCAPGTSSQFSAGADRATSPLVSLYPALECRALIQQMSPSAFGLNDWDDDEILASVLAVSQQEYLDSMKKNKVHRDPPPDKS
Summary of the method: as §1

EIF3F, sequence (O00303 whole entry): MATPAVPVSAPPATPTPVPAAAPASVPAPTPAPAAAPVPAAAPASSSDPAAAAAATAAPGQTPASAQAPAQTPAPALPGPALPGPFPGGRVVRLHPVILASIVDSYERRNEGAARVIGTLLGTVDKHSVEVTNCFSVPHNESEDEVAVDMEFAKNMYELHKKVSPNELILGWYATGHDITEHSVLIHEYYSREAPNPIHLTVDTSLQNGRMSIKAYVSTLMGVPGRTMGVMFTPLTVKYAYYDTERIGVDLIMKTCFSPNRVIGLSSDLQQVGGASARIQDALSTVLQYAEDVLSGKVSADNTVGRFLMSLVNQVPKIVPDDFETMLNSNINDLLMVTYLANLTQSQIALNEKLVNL
EIF3H, sequence (O15372 whole entry): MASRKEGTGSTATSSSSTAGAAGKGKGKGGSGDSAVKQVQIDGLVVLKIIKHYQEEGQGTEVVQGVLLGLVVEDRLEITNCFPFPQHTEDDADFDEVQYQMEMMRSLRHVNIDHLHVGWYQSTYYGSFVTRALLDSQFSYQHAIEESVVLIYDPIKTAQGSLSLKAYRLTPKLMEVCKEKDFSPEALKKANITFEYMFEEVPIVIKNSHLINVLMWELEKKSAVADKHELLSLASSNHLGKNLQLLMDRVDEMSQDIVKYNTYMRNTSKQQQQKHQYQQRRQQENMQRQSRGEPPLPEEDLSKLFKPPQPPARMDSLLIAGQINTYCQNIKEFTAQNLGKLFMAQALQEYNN
ATXN3, sequence (P54252 whole entry): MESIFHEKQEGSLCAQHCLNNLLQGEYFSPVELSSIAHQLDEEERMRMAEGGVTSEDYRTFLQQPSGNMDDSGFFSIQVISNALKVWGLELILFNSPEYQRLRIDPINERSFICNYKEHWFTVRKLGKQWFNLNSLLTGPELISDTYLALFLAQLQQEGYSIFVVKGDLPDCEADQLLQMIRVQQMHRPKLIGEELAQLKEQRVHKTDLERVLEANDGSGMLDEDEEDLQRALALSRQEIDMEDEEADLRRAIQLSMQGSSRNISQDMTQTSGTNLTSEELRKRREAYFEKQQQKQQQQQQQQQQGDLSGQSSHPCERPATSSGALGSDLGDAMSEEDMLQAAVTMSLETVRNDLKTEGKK
OTUB1, sequence (Q96FW1 whole entry): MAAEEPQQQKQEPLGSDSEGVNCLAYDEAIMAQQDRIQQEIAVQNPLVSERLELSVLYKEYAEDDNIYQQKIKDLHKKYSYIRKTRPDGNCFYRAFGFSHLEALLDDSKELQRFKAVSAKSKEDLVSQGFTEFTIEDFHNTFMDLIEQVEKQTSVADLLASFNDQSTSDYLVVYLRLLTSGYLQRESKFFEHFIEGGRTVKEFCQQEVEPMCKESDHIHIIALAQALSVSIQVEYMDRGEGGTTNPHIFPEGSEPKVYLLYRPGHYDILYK

CNC(=O)C1(NC(=O)CCl)CCCCC1
log2 ratio of Biotin-Ahx-Ub-VS probe labelling (ALG13): -1.06 | log2 ratio of Biotin-Ahx-Ub-VS probe labelling (ATXN3): -0.161 | log2 ratio of Biotin-Ahx-Ub-VS probe labelling (BAP1): -1.12 (active) | log2 ratio of Biotin-Ahx-Ub-VS probe labelling (EIF3F): -0.192 | log2 ratio of Biotin-Ahx-Ub-VS probe labelling (EIF3H): 0.0858 | log2 ratio of Biotin-Ahx-Ub-VS probe labelling (FAM105A): -0.00491 | log2 ratio of Biotin-Ahx-Ub-VS probe labelling (OTUB1): 0.0146 | log2 ratio of Biotin-Ahx-Ub-VS probe labelling (OTUD4): -0.439 | log2 ratio of Biotin-Ahx-Ub-VS probe labelling (OTUD5): -0.0782
